Results filed as inconclusive are left out. Calls of active or inactive are those of the source. Calls follow the shape of the dose curve; as a rule, active = well fitted curve in the direction sought with a large enough effect; inconclusive = small, poorly fitted or top-dose-only effect, or another doubt; inactive = no such curve, though single readings can be large; an effect the other way counts as inactive or inconclusive.
Key:
[1] = S16 Schwann cell viability assay (CellTiter-Glo assay) (AID 624031);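 also: cellular ATP luminescence as a viability measure; nearly all actives have a fitted effect of over 70% in size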
In short: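 Native S16 Schwann cells (rat), serum-containing medium, overnight attachment then 24 h drug exposure at 37 °C/5% CO2. CellTiter-Glo ATP signal; normalized to cell-free and vehicle wells.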

[2] = S16 Schwann cell PMP22 intronic element firefly luciferase assay (AID 624032); also: nearly all actives have a fitted effect of over 30% in size; also: potency is read from the fitted curve at half-maximal effect
In short: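 Rat S16 Schwann cells stably carrying firefly luciferase driven by a PMP22 intronic element, in 10% FBS, treated 24 h at 37 C. ONE-Glo luminescence normalized to PTC124 control and DMSO (0%); curves classed by r2, magnitude and activity.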

3D7 = assay: qHTS profiling for inhibitors of Plasmodium falciparum proliferation (AID 504749); also: nearly all actives have a fitted effect of over 60% in size; also: potency is read from the fitted curve at half-maximal effect; settings: P. falciparum in erythrocytes, SYBR Green DNA, 72 h; series mostly up to 28.7 µM
In short: (§1)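 Each compound contacts P. falciparum-infected red blood cells for 72 h at 37 C; lysis buffer (Tris, EDTA, saponin, Triton X, SYBR Green I) is added and fluorescence measured next morning; values normalized to controls.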

7G8 = assay: as above; settings: P. falciparum in erythrocytes, SYBR Green DNA, 72 h; series mostly up to 28.7 µM
In short: as §1

AS120 = assay: as above; settings: P. falciparum in erythrocytes, SYBR Green DNA, 72 h; series mostly up to 28.7 µM
In short: as §1

CP217 = assay: as above; settings: P. falciparum in erythrocytes, SYBR Green DNA, 72 h; series mostly up to 28.7 µM
In short: as §1

CP237 = assay: as above; settings: P. falciparum in erythrocytes, SYBR Green DNA, 72 h; series mostly up to 28.7 µM
In short: as §1

CP247 = assay: as above; settings: P. falciparum in erythrocytes, SYBR Green DNA, 72 h; series mostly up to 28.7 µM
In short: as §1

CP252 = assay: as above; settings: P. falciparum in erythrocytes, SYBR Green DNA, 72 h; series mostly up to 28.7 µM
In short: as §1

CP260 = assay: as above; settings: P. falciparum in erythrocytes, SYBR Green DNA, 72 h; series mostly up to 28.7 µM
In short: as §1

CP297 = assay: as above; settings: P. falciparum in erythrocytes, SYBR Green DNA, 72 h; series mostly up to 28.7 µM
In short: as §1

CP335 = assay: as above; settings: P. falciparum in erythrocytes, SYBR Green DNA, 72 h; series mostly up to 28.7 µM
In short: as §1

DIV14 = assay: as above; settings: P. falciparum in erythrocytes, SYBR Green DNA, 72 h; series mostly up to 28.7 µM
In short: as §1

GB4 = assay: as above; settings: P. falciparum in erythrocytes, SYBR Green DNA, 72 h; series mostly up to 28.7 µM
In short: as §1

HB3 = assay: as above; settings: P. falciparum in erythrocytes, SYBR Green DNA, 72 h; series mostly up to 28.7 µM
In short: as §1

ICS = assay: as above; settings: P. falciparum in erythrocytes, SYBR Green DNA, 72 h; series mostly up to 28.7 µM
In short: as §1

PAD = assay: as above; settings: P. falciparum in erythrocytes, SYBR Green DNA, 72 h; series mostly up to 28.7 µM
In short: as §1

PC26 = assay: as above; settings: P. falciparum in erythrocytes, SYBR Green DNA, 72 h; series mostly up to 28.7 µM
In short: as §1

SC27B = assay: as above; settings: P. falciparum in erythrocytes, SYBR Green DNA, 72 h; series mostly up to 28.7 µM
In short: as §1

TAB113 = assay: as above; settings: P. falciparum in erythrocytes, SYBR Green DNA, 72 h; series mostly up to 28.7 µM
In short: as §1

Measured: Potency

OC[C@@H](O)C(O[C@@H]1O[C@@H](CO)[C@H](O)[C@H](O)[C@H]1O)[C@H](O)[C@@H](O)CO (stereo partly specified)
inactive: all assays above

COC(=O)C1C2CC3c4[nH]c5cc(OC)ccc5c4CCN3CC2CC(OC)C1OC (stereo unspecified)
not listed: [1] | 7G8 | DIV14
inactive: all other assays above

Nc1nc(Cl)nc2c1ncn2[C@@H]1O[C@H](CO)[C@H](O)C1F (stereo partly specified)
active: [2] 0.907 µM
not listed: 7G8
inactive: all other assays above

CCCCC(=O)OC1CCC2C3CCc4cc(O)ccc4C3CC[C@]12C (stereo partly specified)
inactive: 3D7 | CP217 | CP237 | CP252 | CP260 | GB4 | HB3 | PC26

CC1(C)SC2[C@@H](N=CN3CCCCCC3)C(=O)N2[C@H]1C(=O)O (stereo partly specified)
not listed: 7G8 | CP297 | DIV14 | ICS | PAD | TAB113
inactive: all other assays above

C=C1/C(=C\C=C2/CCC[C@]3(C)[C@@H]([C@H](C)/C=C/[C@@H](O)C4CC4)CC[C@@H]23)C[C@@H](O)C[C@@H]1O
active: [2] 10.2 µM
not listed: [1] | 7G8 | AS120 | CP260 | ICS
inactive: all other assays above

Oc1cc2cc(CCN3CCN(c4nsc5ccccc45)CC3)c(Cl)cc2[nH]1
inactive: [2] | CP217 | CP252 | CP297 | SC27B | TAB113
active: 7G8 6.31 µM | CP247 10 µM | DIV14 6.75 µM | ICS 6.31 µM

CN(C)CC[C@@](O)(c1ccccc1)c1ccccc1Cl
inactive: [2]
active: 7G8 3.55 µM | AS120 8.91 µM | CP217 12.6 µM | CP237 1.41 µM | CP252 11.2 µM | CP260 10 µM | CP297 5.36 µM | CP335 7.57 µM | DIV14 6.75 µM | GB4 7.57 µM | ICS 4.47 µM | PAD 11.2 µM | PC26 7.57 µM | SC27B 5.62 µM | TAB113 11.2 µM

C=C1CC[C@H](O)C/C1=C/C=C1\CCC[C@]2(C)[C@@H]([C@H](C)CCCC(C)(C)O)CC[C@@H]12
active: 7G8 10 µM | AS120 10 µM | CP247 8.91 µM | CP297 13.5 µM | ICS 7.94 µM

CC[C@H]1OC(=O)[C@H](C)C(=O)[C@H](C)[C@@H](OC2O[C@H](C)C[C@H](N(C)C)[C@@H]2O)[C@@](C)(OC)C[C@@H](C)C(=O)[C@@H](C)C2N(CCCCn3cnc(-c4cccnc4)c3)C(=O)O[C@@]21C (stereo partly specified)
active: 7G8 7.94 µM | DIV14 12 µM | ICS 10 µM | PAD 11.2 µM
inactive: [1] | CP247 | CP252 | PC26

O=C(O)c1ccccc1-c1c2ccc(=O)cc-2oc2cc(O)ccc12
inactive: [2]

NC(C(=O)O)C(O)c1ccc(O)c(O)c1 (stereo unspecified)
active: 3D7 8.91 µM | CP297 16.9 µM | ICS 11.2 µM
inactive: [2]

C=C1N[C@]2(C(=O)COC(C)=O)[C@@H](C[C@H]3[C@@H]4CCC5=CC(=O)C=C[C@]5(C)[C@H]4[C@@H](O)C[C@@]32C)O1
inactive: [2] | CP237 | CP247 | CP252 | CP297 | DIV14 | GB4 | HB3 | PAD

CCN(CC)CCOCCOC(=O)C(CC)(CC)c1ccccc1 (tested in a mixture with another compound)
active: 7G8 5.62 µM | DIV14 1.9 µM | GB4 8.49 µM
inactive: [1] | [2] | 3D7 | CP247 | PAD

C=C1CC2C3C=C(C)C4=CC(=O)CCC4(C)C3CCC2(C)[C@@]1(OC(C)=O)C(C)=O (stereo partly specified)
inactive: AS120 | CP237 | CP247 | CP252 | SC27B
active: 7G8 12.6 µM

O=C(NC(CO)C(O)c1ccc([N+](=O)[O-])cc1)C(Cl)Cl (stereo unspecified)
active: CP335 4.78 µM
inactive: [2] | PAD | PC26 | SC27B

C=C1CC[C@H](O)C/C1=C/C=C1\CCC[C@]2(C)[C@@H]([C@H](C)CC[C@@H](O)C(C)(C)O)CC[C@@H]12
active: 7G8 8.91 µM | AS120 10 µM | CP237 10 µM | DIV14 13.5 µM | ICS 10 µM | PC26 15.1 µM | SC27B 11.2 µM
inactive: [1]

C[C@@H]1CC2[C@@H]3C[C@H](F)C4=CC(=O)C(Cl)=C[C@]4(C)[C@@]3(F)[C@H](O)C[C@]2(C)[C@@]1(O)C(=O)CO (stereo partly specified)
active: 7G8 8.91 µM
inactive: [1] | [2] | 3D7 | CP217 | CP297 | CP335 | HB3 | SC27B

C=C1CCC(O)C/C1=C/C=C1\CCC[C@]2(C)[C@@H]([C@H](C)/C=C/[C@H](C)C(C)C)CC[C@@H]12 (stereo partly specified)
active: [2] 36.1 µM | 7G8 10 µM
inactive: [1] | 3D7 | CP237 | CP260 | CP297 | CP335 | DIV14 | PC26

Cc1cc(O)c2c(c1)OC1(C)CCC3C(C)(C)CCCC34COC2C14 (stereo unspecified)
active: [2] 28.7 µM | 7G8 8.91 µM | DIV14 8.49 µM | GB4 15.1 µM | ICS 6.31 µM | TAB113 8.91 µM
inactive: CP260

CCC1OC(=O)C[C@@H](O)[C@H](C)[C@@H](OC2OC(C)CC(N(C)C)C2O)[C@@H](CC=O)C[C@@H](C)C(=O)/C=C/[C@]2(C)OC2C1C (stereo partly specified)
inactive: [1]
active: 7G8 4.47 µM | CP237 5.01 µM | CP252 3.55 µM | CP297 2.13 µM | CP335 1.2 µM | ICS 4.47 µM

CC1=C(/C=C/C(C)=C\C=C\C(C)=C\C=C\C=C(C)\C=C\C=C(C)\C=C\C2=C(C)C[C@@H](O)CC2(C)C)C(C)(C)C[C@H](O)C1
active: 7G8 1.26 µM | AS120 12.6 µM | CP237 11.2 µM | CP260 10 µM | CP335 15.1 µM | DIV14 12 µM | GB4 13.5 µM | HB3 10 µM | ICS 1.12 µM | PAD 14.1 µM
inactive: [1] | TAB113

Cc1cncc(C(=O)O)[n+]1[O-]
not listed: AS120 | CP217 | CP247 | CP252
inactive: all other assays above

CCOc1ccccc1O[C@@H](c1ccccc1)[C@@H]1CNCCO1
inactive: [1] | [2] | HB3
active: 7G8 5.01 µM | AS120 11.2 µM | DIV14 1.69 µM | ICS 5.01 µM
